GSIS activator – GLuc luminescence reporter in INS-1E cells, primary screen for activators of glucose-dependent secretion of insulin; INS-1E GLuc reporter insulin secretion, 2-3 h; 370,000 compounds, 0.61% hits; activation, % at 16.6 µM; AID 743287;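 active = lowest replicate activation of at least 40%, so every replicate reaches that level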;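 note: 0% = median of neutral control wells and 100% = median of IBMX positive control wells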
Bfl-1 A1 inh – inhibitors of the anti-apoptotic protein A1, read as caspase activation; MEF A1-2A-BIM cells, Caspase-Glo 3/7 luminescence, 3 h; percent of clofoctol response, vehicle zero; caspase activation, % (concentration not given with the values); 330,000 compounds, 0.066% hits;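 active = over half of replicate activation scores above 10%, or exactly half above 10 with the replicate mean above 10; inconclusive = replicate mean below 10 yet half the replicates above 10; inactive = over half of replicates below 10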
Vif imaging – HIV Vif inhibition | HEK293T cells, Vif self-association by quenched fluorescence, imaging, 24 h | inhibition, % at 7.49 µM | 340,000 compounds, 0.35% hits | AID 602346; in the data active = inhibition above about 50%, passing the limit was not always enough; inconclusive = no clear call, values can overlap the other calls; inactive = below about 31%
dFosB act – enhances mouse delta FosB homodimer DNA binding; purified delta FosB, TAMRA-CDK5 oligo fluorescence polarization; percent of positive-control signal above neutral wells; 340,000 compounds, 0.99% hits; P13346; activation, % at 25 µM;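 active = mean activation above about 17%, with every replicate also reaching it, limit read from the data, passing the limit was not always enough; inconclusive = only one of the two conditions met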
Neddyl block – cullin neddylation inhibition; TR-FRET cullin neddylation, biochemical; inhibition, % at 25 µM; 360,000 compounds, 0.58% hits; AID 651699; in the data active = inhibition above about 36%
An asterisk follows results filed as active; i = inactive; ? = inconclusive; · = not tested or not shown; ! = not active in a repeat. The list is not random: actives were taken first. Their share in the collection is about 1.9%.

SMILES	GSIS activator	Bfl-1 A1 inh	Vif imaging	dFosB act	Neddyl block
CCc1ccc(/C=N/NC(=S)NCCc2ccccc2)cc1	41*	1	5	9	0
COc1ccc(C(=O)c2ccc(Cl)cc2)cc1	·	0	5	0	-105
Cc1ccc(C(=O)OCC(=O)Nc2ccccc2)cc1NC(=O)c1ccco1	·	0	5	27*	-3
Cc1ccc(S(=O)(=O)Nc2nc3ccccc3nc2NCC2CCCO2)c(C)c1 (stereo unspecified)	-18	0	0	-6	47*
Cc1ccc(S(=O)(=O)N2CCN(C(=O)COC(=O)COc3ccc(Cl)cc3)CC2)c(C)c1	·	·	0	208*	5
Cc1ccc(S(=O)(=O)CC(=O)Nc2nnc(C(C)C)s2)cc1	-11	-1	58*	-7	6
CS(=O)(=O)Nc1ccc2c(c1)[C@@H]1C[C@H](CC(=O)NCc3ccccc3)O[C@@H](CO)[C@@H]1O2	4	·	·	·	·
CCC(C)NC(=O)c1cc2c(=O)n3ccccc3nc2s1 (stereo unspecified)	15	-1	3	-9	·
Cc1cc(/C=C2\C(=N)N3C(SCc4ccccc4)=NSC3=NC2=O)c(C)n1Cc1ccccc1	·	1	93*	-10	-9
Cn1c(=O)[nH]c(=O)c2c1nc(SCC(=O)Nc1ccccc1)n2Cc1ccccc1	1	0	13	54*	-4
O=C(Nc1nc(-c2ccc(-c3ccccc3)cc2)cs1)C1=COCCO1	84*	-2	-3	-2	26
CCCCOc1cccc2c(=O)n(CC(=O)Nc3ccc4c(c3)OCCO4)ccc12	-2	·	73*	·	0
Cc1ccc(NC(=O)CSc2nnc3c(n2)[nH]c2ccccc23)cc1	7	0	18	-2	-1
COc1ccc(NC(=O)Cn2nnc(C(=O)Nc3ccccc3C)c2N)cc1	6	0	53*	0	2
CCOc1cc(/C=N/NC(=O)c2cc(-c3cccnc3)nc3ccccc23)ccc1O	2	0	-2	-7	-17
COc1ccccc1CCn1cnc(-c2ccccc2F)c1CC(C)C	42*	·	·	·	·
CCOC(=O)CN1C(=O)N[C@@H](c2ccccc2)C(C(C)=O)=C1C	·	0	-9	0	2
Cc1cc(/C=C2\C(=N)N3N=C(c4ccco4)SC3=NC2=O)c(C)n1Cc1ccccc1	-18	1	-1	2	40*
Cc1noc(C)c1NC(=O)Nc1ccc2c(c1)C(=O)N([C@H](C)CO)C[C@@H](C)[C@@H](CN(C)C(=O)Nc1ccc3c(c1)OCO3)OCCCC[C@@H](C)O2	14	·	·	·	·
COC(=O)Oc1cncc(C(=O)O)c1	·	0	1	2	1
CC=Cc1ccc2n(c1=O)C[C@@H]1[C@@H](CO)[C@H](C(=O)NCCOC)[C@H]2N1Cc1ccccc1OC (mixture of isomers)	-8	·	·	·	·
Cc1cc(C)nc(Nc2ccc(O)cc2)n1	56	0	·	5	-3
CCN1/C(=C/c2ccc3cc(C)ccc3[n+]2CC)Sc2ccccc21	-41	-1	12	52*	i
COc1ccc(NC(=O)CSc2nnnn2-c2ccc(OC)cc2)cc1	·	1	1	2	-6
COC(=O)c1ccc(C(=O)Nc2ccc3nc(-c4ccncc4)[nH]c3c2)cc1	-7	0	1	44*	1
SMILES	GSIS activator	Bfl-1 A1 inh	Vif imaging	dFosB act	Neddyl block
COc1ccc(CCn2c(C)cc3c(c2=O)C(c2ccc4c(c2)OCO4)C(C#N)=C(N)O3)cc1OC (stereo unspecified)	·	-1	-1	51*	1
COc1cc(/C=C2\SC(=S)N(NS(=O)(=O)c3ccc(C)cc3)C2=O)ccc1O	-16	0	-3	14	-45
COc1ccc(C(=O)Nc2nnc(-c3cccs3)s2)cc1	72*	-6	10	-7	17
C[C@@H]1CN([C@@H](C)CO)C(=O)c2cccc(NC(=O)C3CCCCC3)c2O[C@@H]1CN(C)S(=O)(=O)c1ccc(F)cc1	-17	·	·	·	·
CCCn1c(=O)c2[nH]c(-c3ccc(OCC(=O)Nc4ccc(C#N)cc4)cc3)nc2n(CCC)c1=O	·	-2	94*	2	16
CC1(C)Cc2c(C#N)c(NC3CCCCC3)nc(-c3ccco3)c2CO1	·	0	11	5	·
C[C@H]1CN([C@@H](C)CO)C(=O)c2cc(C#CC3CCCCC3)cnc2O[C@H]1CN(C)Cc1cccnc1	-5	·	·	·	·
CN1[C@H](C(=O)NC2CCCCC2)[C@@H](CO)[C@@H]2Cn3c(ccc(-c4cccc(F)c4)c3=O)[C@@H]21	0	·	·	·	·
CC(C)NC(=O)N(C)C[C@H]1Oc2c(N)cccc2C(=O)N(C)C[C@H]1C	6	·	·	·	·
C(=C\c1ccc(C2[C@@H]3CN(Cc4nccs4)C[C@H]2N3)cc1)/c1ccccc1 (stereo partly specified)	132*!	·	·	·	·
O=C(Nc1ccn(CCCN(CCCn2ccc(NC(=O)OCc3ccccc3)nc2=O)CCc2cc3ccccc3[nH]2)c(=O)n1)OCc1ccccc1	-25	·	·	83*	-12
O=C(N/N=C/c1ccc(F)cc1)c1ccccc1	-4	-9	-1	-5	-4
COc1cc(NC(=O)c2ccc(C)cc2)ccc1NC(=O)c1cc2ccccc2o1	3	0	-3	0	·
O=C(Nc1cccnc1)c1cc(-c2ccc(Cl)c(Cl)c2)on1	25	-1	4	76*	-23
Cc1ccn2c(Nc3ccccc3C)c(-c3ccccn3)nc2c1	-13	1	-3	9	36
CCOC(=O)c1ccc(S(=O)(=O)N2CCC(C(=O)Nc3nnc(C)o3)CC2)cc1	58*	·	3	3	12
Cn1nnnc1Sc1ncnc2scc(-c3ccc(Cl)cc3)c12	70*	2	149*	0	-258
Cc1cccc(-c2cc3nc4c(c(N5CCCC(O)C5)n3n2)CCC4)c1 (stereo unspecified)	86*	0	-20	-16	51*
COc1ccc2c3c([nH]c2c1)[C@H](CO)NCC31CN(C(=O)c2ccccc2)C1	19	·	·	·	·
O=C(CCC(=O)Nc1ccc(F)cc1)N/N=C/c1ccc(Br)cc1	8	-1	·	7	1
Cc1cccc(N2CCN(C(=O)c3ccc4c(c3)NC(=O)C(CSCc3cccc(F)c3)N4)CC2C)c1 (stereo unspecified)	32	0	61*	-8	11
Cc1ccccc1-c1n[nH]c(=S)n1/N=C/c1c(C)nn(-c2ccccc2)c1C	91*	0	-4	8	-4
COc1cccc(N2CCN(S(=O)(=O)c3cc4c(cc3C)N(C)CCO4)CC2)c1	·	0	76*	-7	-5
CCOc1cccc2cc(C(=O)Nc3cc(C)on3)c(=O)oc12	45*	0	185	3	-52
CO[C@@H]1CN(C)C(=O)c2ccc(NC(=O)C3CC3)cc2OC[C@H](C)N(C(=O)c2ccncc2)C[C@H]1C	16	·	·	·	·
CC(C)CC#Cc1ccc2c(c1)O[C@@H](CN(C)Cc1ccc(F)cc1)[C@H](C)CN([C@H](C)CO)S2(=O)=O	46*	·	·	·	·
CCC(C)(C)C1CCc2c(sc(NC(=O)c3ccccc3C(=O)O)c2C#N)C1 (stereo unspecified)	·	2	9	-2	69*
NC(=O)c1ncn([C@@H]2O[C@H](C(=O)N3CCN(CC(=O)Nc4ccccn4)CC3)[C@@H](O)[C@H]2O)n1	13	·	·	·	·
CCNC(=O)NC(=O)C(C)OC(=O)c1oc2ccccc2c1CSC1CCCCC1 (stereo unspecified)	108*	0	1	2	-2
